Source: PubChem BioAssay (Tox21)
Inconclusive results are not listed. Active and inactive are the calls of the source. Unless noted, calls follow the shape of the dose curve; as a rule, active = well fitted curve in the direction sought with a large enough effect in the repeat runs; inconclusive = weak or mixed curves; inactive = no such curve, though single readings can be large; an effect the other way counts as inactive or inconclusive.

Experiments:
[1] = Caspase-3/7 induction in HepG2 cells by small molecules, qHTS assay (AID 1346978); also: nearly all actives have a fitted effect of over 15% in size; also: potency is read from the fitted curve at half-maximal effect
In short: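 Wild-type HepG2 cells, 2,000/well, settled 5 hr at 37 C and 5% CO2, then compound-treated for 17 hr; caspase-3/7 activity read by luminescent Caspase-Glo 3/7 after 30 min at room temperature.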

[2] = Caspase-3/7 induction in CHO-K1 cells by small molecules, qHTS assay (AID 1346980); also: nearly all actives have a fitted effect of over 15% in size; also: potency is read from the fitted curve at half-maximal effect
In short: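 Wild-type CHO-K1 cells exposed to compounds for 17hr at 37 C, 5% CO2. Caspase-3/7 activity then measured by Caspase-Glo 3/7 luminescence after 30min at room temperature.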

[3] = Caspase-3/7 induction in HepG2 cells by small molecules, qHTS cell viability counter screen (AID 1346981); also: nearly all actives have a fitted effect of over 30% in size; also: potency is read from the fitted curve at half-maximal effect
In short: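 Counter screen for cytotoxicity: HepG2 exposed 16 hr to compounds, then CellTiter-Fluor viability signal (fluorescence, 1 hr reagent incubation).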

[4] = target: Acetylcholinesterase (Homo sapiens) (UniProt P22303); test: Acetylcholinesterase (AChE) small molecule antagonists: colormetric cell-based qHTS assay (AID 1347395; calls by dose curve; also: nearly all actives have a fitted effect of over 30% in size; also: potency is read from the fitted curve at half-maximal effect; as to activity, negative = inhibition: % is scaled to controls: 0 for no effect and ±100 for the full control effect)
In short: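 After overnight attachment at 37 C, SH-SY5Y cells get 30 min compound exposure; detection cocktail (acetylthiocholine, DTNB) then incubates 90 min at 37 C, and absorbance reflects AChE-generated thiocholine.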

[5] = target: Acetylcholinesterase (Homo sapiens) (UniProt P22303); test: Acetylcholinesterase (AChE) small molecule antagonists: enzyme-based qHTS assay (AID 1347397; calls by dose curve; also: % is scaled to controls: 0 for no effect and ±100 for the full control effect; nearly all actives have a fitted effect of over 55% in size); conditions: Potency: AChE enzyme activity inhibition
In short: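 Enzyme inhibition was scored from DTNB-detected thiocholine formed by recombinant human AChE acting on acetylthiocholine. The 30 min compound preincubation and 10 min substrate reaction were both run at room temperature, with DMSO as vehicle control.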

[6] = target: Acetylcholinesterase (Homo sapiens) (UniProt P22303); test: Acetylcholinesterase (AChE) small molecule antagonists: fluorescence cell-based qHTS assay (AID 1347398; calls by dose curve; also: % is scaled to controls: 0 for no effect and ±100 for the full control effect; nearly all actives have a fitted effect of over 50% in size); conditions: Potency: AChE activity
In short: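 Endogenous acetylcholinesterase of SH-SY5Y neuroblastoma cells is measured in situ. After overnight attachment and 30 min compound exposure, cells receive acetylthiocholine and Thiolite Green; fluorescence is read after 40 min at room temperature.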

[7] = target: Acetylcholinesterase (Homo sapiens) (UniProt P22303); test: Acetylcholinesterase (AChE) small molecule antagonists: enzyme-based qHTS assay with human liver microsomes (AID 1347399; calls by dose curve; also: % is scaled to controls: 0 for no effect and ±100 for the full control effect; nearly all actives have a fitted effect of over 60% in size); conditions: Potency: qHTS inhibition
In short: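 Recombinant human AChE (50 mU/mL in the enzyme mix) and human liver microsomes (0.25 mg/mL final) were preincubated with compound and NADPH (0.25 mg/mL final) for 30 min at 37 C. Acetylthiocholine/DTNB was then added; thiocholine was read colorimetrically after 10 min at room temperature.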

[8] = target: Cytochrome P450 2C9 (Homo sapiens) (UniProt P11712); test: Cytochrome P450 Family 2 Subfamily C Member 9 (CYP2C9) small molecule antagonists: luciferase reporter qHTS assay (AID 1671198); also: nearly all actives have a fitted effect of over 50% in size; also: potency is read from the fitted curve at half-maximal effect
In short: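 P450-Glo proluciferin substrate with CYP2C9 enzyme; 10 min RT preincubation, then NADPH regeneration 1 h at 37C; luciferin detection reagent 20 min RT, luminescence in relative luminescence units.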

[9] = target: Voltage-gated inwardly rectifying potassium channel KCNH2 (Homo sapiens) (UniProt Q12809); test: Human Ether-a-go-go-Related Gene (hERG) channel small molecule antagonists: fluorescence cell-based qHTS assay (AID 1671200); also: nearly all actives have a fitted effect of over 50% in size; also: potency is read from the fitted curve at half-maximal effect;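 as to activity change, negative = inhibition: hERG-expressing U2OS cells given a thallium stimulus after FluxOR II dye loading; series mostly up to about 77 µM; % is scaled to controls: 0 for no effect and ±100 for the full control effect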
In short: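 In this thallium-flux screen, overnight-cultured U2OS cells bearing the channel are dye-loaded in darkness for an hour, rested 10 min at room temperature, and then monitored kinetically at 480/540 nm for two minutes post-stimulus.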

[10] = target: Cytochrome P450 3A4 (Homo sapiens) (UniProt P08684); test: Cytochrome P450 Family 3 Subfamily A Member 4 (CYP3A4) small molecule antagonists: luciferase reporter qHTS assay (AID 1671201); also: series mostly up to about 120 µM; % is scaled to controls: 0 for no effect and ±100 for the full control effect; nearly all actives have a fitted effect of over 50% in size
In short: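 CYP3A4 activity was followed with a P450-Glo proluciferin substrate. Test compounds in DMSO were preincubated 10 min; NADPH regeneration then ran 1 h, and light output was read 20 min after detection reagent.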

[11] = target: Nuclear receptor subfamily 1 group I member 2 (Homo sapiens) (UniProt O75469); test: Human pregnane X receptor (PXR) small molecule agonists, qHTS assay (AID 1346982); also: nearly all actives have a fitted effect of over 35% in size; also: potency is read from the fitted curve at half-maximal effect
In short: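 Luminescence (ONE-Glo, 30 min RT) after 24 hr compound exposure of PXR-Luc HepG2 cells; cells rested 5 hr post-plating in 5% charcoal-stripped FBS medium.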

[12] = target: Nuclear receptor subfamily 1 group I member 2 (Homo sapiens) (UniProt O75469); test: CYP3A4 induction through human pregnane X receptor (PXR) by small molecules, qHTS assay (AID 1346984); also: % is scaled to controls: 0 for no effect and ±100 for the full control effect; nearly all actives have a fitted effect of over 40% in size
In short: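 DPX-2 reporter cells; 24h cpd, 37C; Luciferin-IPA 3uM final x3h; One-Glo 30 min RT; lumi read.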

[13] = target: Nuclear receptor subfamily 1 group I member 2 (Homo sapiens) (UniProt O75469); test: Human pregnane X receptor (PXR) activation by small molecules, qHTS assay (AID 1346985); also: potency is read from the fitted curve at half-maximal effect; nearly all actives have a fitted effect of over 40% in size
In short: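 DPX-2 cells (HepG2 co-transfected with a PXR response element and a CYP3A4-promoter luciferase construct) were seeded at 2,000 per well, rested 5 hr at 37C, then exposed to DMSO-dissolved compounds for 24 hr. Activation was read as luciferase luminescence.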

[14] = target: Cytochrome P450 2D6 (Homo sapiens) (UniProt P10635); test: Cytochrome P450 Family 2 Subfamily D Member 6 (CYP2D6) small molecule antagonists: luciferase reporter qHTS assay (AID 1671196); also: nearly all actives have a fitted effect of over 50% in size; also: potency is read from the fitted curve at half-maximal effect; as to activity change, negative = inhibition: series mostly up to about 120 µM; % is scaled to controls: 0 for no effect and ±100 for the full control effect
In short: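 Inhibition of CYP2D6 was gauged by loss of luminescence, since light produced tracks the luciferin generated from a proluciferin substrate. A 10 min room-temperature preincubation preceded 1 h NADPH-supported turnover.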

[15] = target: Cytochrome P450 1A2 (Homo sapiens) (UniProt P05177); test: Cytochrome P450 Family 1 Subfamily A Member 2 (CYP1A2) small molecule antagonists: luciferase reporter qHTS assay (AID 1671199); also: nearly all actives have a fitted effect of over 50% in size; also: potency is read from the fitted curve at half-maximal effect; as to activity change, negative = inhibition: series mostly up to about 120 µM; % is scaled to controls: 0 for no effect and ±100 for the full control effect
In short: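 Signal from luciferin formed by CYP1A2 from a proluciferin substrate is read as luminescence, expressed in relative luminescence units. Compounds sit with enzyme 10 min, NADPH-driven reaction runs 1 h, all at room temperature.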

[16] = target: Cytochrome P450 2C19 (Homo sapiens) (UniProt P33261); test: Cytochrome P450 Family 2 Subfamily C Member 19 (CYP2C19) small molecule antagonists: luciferase reporter qHTS assay (AID 1671197); also: nearly all actives have a fitted effect of over 65% in size; also: potency is read from the fitted curve at half-maximal effect
In short: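 First, compounds are pinned into enzyme-substrate mix and held 10 min at room temperature. Second, NADPH regeneration solution is added and plates incubate 1 h at 37C. Third, detection reagent is added and luminescence read after 20 min.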

[17] = target: Nuclear receptor subfamily 1 group I member 2 (Rattus norvegicus) (UniProt Q9R1A7); test: Rat pregnane X receptor (rPXR) activation by small molecules, qHTS assay (AID 1346983); conditions: rPXR luciferase reporter cells, One-Glo luminescence, 24 h; max activation: hits give high values; also: % is scaled to controls: 0 for no effect and ±100 for the full control effect; nearly all actives have a fitted effect of over 20% in size
In short: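 Cell-based rPXR activation assay: rPXR cells, 2,000 per well, rested 5hr at 37 C, then exposed to compounds in DMSO for 24 hr at 37 C. Luciferase activity read by One-Glo luminescence after 30 min at room temperature.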

Chain of Voltage-gated inwardly rectifying potassium channel KCNH2 (Homo sapiens) (Q12809 whole entry, looked up): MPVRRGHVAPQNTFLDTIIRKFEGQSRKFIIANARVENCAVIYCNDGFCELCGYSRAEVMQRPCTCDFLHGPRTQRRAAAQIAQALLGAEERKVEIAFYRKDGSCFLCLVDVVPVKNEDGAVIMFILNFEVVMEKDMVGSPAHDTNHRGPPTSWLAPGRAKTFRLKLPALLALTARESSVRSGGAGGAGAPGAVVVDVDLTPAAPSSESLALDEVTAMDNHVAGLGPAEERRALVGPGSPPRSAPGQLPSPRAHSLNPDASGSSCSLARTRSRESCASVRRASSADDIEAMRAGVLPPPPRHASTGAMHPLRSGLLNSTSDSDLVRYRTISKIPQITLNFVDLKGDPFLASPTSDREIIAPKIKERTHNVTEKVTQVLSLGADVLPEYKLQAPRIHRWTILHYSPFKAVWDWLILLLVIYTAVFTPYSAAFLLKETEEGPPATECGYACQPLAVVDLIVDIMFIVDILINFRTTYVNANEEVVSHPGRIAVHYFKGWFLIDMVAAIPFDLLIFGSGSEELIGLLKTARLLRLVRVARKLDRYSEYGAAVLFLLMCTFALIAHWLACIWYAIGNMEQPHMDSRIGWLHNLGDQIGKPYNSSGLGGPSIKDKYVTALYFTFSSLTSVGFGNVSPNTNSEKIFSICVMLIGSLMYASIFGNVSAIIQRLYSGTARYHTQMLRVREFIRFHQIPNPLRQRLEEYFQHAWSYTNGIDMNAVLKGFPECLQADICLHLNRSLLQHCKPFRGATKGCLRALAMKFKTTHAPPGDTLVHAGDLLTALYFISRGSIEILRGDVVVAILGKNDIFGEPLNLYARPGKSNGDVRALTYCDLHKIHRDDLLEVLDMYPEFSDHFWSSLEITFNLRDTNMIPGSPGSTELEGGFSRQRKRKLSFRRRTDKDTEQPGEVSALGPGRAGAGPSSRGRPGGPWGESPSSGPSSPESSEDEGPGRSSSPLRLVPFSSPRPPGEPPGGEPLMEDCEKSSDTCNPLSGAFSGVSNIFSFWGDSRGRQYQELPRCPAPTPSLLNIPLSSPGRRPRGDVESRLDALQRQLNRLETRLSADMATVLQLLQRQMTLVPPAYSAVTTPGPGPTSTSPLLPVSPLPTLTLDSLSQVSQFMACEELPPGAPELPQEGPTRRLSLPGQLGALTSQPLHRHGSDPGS
Chain of Cytochrome P450 2C19 (Homo sapiens) (P33261 whole entry, looked up): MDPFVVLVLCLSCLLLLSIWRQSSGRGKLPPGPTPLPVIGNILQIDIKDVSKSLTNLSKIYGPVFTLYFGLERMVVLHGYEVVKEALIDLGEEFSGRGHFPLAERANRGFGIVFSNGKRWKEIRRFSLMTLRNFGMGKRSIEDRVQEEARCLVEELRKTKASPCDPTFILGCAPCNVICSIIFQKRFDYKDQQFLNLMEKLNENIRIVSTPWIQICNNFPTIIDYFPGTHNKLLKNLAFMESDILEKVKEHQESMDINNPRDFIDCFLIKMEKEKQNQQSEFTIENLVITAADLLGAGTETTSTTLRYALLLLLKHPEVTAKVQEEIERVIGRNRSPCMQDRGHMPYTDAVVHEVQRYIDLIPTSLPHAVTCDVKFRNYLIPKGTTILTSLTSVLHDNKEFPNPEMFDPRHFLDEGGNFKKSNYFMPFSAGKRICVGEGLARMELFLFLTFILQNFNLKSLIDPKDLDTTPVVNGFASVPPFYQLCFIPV
Chain of Cytochrome P450 2C9 (Homo sapiens) (P11712 whole entry, looked up): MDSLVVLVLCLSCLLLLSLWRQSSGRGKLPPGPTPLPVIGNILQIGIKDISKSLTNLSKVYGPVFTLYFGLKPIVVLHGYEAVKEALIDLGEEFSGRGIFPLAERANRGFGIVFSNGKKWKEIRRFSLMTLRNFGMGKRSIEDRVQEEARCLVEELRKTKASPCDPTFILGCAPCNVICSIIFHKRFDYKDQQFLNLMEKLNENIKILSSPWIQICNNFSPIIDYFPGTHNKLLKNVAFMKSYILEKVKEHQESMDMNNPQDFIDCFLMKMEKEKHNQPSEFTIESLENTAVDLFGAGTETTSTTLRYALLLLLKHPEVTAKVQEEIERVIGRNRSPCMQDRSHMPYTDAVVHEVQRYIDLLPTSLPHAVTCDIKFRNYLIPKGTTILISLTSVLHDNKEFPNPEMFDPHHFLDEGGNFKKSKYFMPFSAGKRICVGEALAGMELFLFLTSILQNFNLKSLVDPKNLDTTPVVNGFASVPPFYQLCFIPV
Chain of Cytochrome P450 3A4 (Homo sapiens) (P08684 whole entry, looked up): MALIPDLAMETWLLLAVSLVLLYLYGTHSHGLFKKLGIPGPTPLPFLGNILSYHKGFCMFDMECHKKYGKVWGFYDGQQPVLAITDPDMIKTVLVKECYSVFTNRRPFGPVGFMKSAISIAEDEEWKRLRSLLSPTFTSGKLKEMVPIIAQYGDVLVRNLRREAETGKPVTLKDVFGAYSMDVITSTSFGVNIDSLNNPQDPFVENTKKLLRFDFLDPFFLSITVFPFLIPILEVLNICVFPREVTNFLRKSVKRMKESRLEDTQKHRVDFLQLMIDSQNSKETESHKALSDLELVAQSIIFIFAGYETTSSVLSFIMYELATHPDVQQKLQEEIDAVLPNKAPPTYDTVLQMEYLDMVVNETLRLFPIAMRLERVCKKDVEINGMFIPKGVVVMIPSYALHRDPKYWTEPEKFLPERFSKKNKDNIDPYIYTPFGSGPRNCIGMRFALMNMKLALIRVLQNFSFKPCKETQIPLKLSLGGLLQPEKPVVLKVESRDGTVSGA
Chain of Nuclear receptor subfamily 1 group I member 2 (Homo sapiens) (O75469 whole entry, looked up): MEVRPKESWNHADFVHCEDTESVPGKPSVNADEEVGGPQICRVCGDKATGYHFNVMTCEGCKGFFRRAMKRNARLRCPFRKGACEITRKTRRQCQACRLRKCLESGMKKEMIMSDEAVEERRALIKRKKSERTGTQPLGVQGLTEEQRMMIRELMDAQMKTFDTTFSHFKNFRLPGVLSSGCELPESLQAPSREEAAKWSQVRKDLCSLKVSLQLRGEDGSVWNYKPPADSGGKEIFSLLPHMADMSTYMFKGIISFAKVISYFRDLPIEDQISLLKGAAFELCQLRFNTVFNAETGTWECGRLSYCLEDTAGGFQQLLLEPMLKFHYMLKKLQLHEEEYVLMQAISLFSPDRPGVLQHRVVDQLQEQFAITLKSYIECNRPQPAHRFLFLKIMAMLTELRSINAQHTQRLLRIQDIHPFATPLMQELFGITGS
Chain of Cytochrome P450 1A2 (Homo sapiens) (P05177 whole entry, looked up): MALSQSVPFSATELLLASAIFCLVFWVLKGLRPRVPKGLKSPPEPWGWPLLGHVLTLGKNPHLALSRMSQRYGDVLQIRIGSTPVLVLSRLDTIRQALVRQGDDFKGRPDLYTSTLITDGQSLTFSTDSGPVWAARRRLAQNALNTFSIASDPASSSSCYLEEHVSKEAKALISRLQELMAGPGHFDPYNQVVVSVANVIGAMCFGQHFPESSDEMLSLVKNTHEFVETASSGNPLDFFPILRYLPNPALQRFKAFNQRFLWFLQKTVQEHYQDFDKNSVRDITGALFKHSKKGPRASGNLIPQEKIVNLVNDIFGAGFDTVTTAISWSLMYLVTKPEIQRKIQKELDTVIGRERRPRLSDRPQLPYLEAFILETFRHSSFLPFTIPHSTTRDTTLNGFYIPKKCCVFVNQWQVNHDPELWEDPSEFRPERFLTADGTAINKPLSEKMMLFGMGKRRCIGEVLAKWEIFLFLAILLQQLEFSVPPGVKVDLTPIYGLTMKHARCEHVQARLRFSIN
Chain of Acetylcholinesterase (Homo sapiens) (P22303 whole entry, looked up): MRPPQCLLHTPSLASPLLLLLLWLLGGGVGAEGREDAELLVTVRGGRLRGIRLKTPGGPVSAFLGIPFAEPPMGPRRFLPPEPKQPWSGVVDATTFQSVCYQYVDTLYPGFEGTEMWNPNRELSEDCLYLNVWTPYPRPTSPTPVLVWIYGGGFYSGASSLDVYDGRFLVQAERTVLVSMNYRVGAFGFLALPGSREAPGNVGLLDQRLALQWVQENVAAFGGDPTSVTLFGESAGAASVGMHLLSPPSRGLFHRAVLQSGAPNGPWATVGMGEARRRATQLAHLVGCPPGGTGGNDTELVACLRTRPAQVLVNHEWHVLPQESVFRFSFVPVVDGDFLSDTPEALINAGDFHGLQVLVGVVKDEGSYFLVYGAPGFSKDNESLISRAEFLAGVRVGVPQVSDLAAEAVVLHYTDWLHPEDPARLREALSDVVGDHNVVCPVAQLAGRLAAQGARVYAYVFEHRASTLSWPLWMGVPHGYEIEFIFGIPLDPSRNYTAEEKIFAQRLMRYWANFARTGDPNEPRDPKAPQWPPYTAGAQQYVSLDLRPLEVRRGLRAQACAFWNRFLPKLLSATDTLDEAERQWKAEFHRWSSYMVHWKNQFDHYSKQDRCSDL
Chain of Cytochrome P450 2D6 (Homo sapiens) (P10635 whole entry, looked up): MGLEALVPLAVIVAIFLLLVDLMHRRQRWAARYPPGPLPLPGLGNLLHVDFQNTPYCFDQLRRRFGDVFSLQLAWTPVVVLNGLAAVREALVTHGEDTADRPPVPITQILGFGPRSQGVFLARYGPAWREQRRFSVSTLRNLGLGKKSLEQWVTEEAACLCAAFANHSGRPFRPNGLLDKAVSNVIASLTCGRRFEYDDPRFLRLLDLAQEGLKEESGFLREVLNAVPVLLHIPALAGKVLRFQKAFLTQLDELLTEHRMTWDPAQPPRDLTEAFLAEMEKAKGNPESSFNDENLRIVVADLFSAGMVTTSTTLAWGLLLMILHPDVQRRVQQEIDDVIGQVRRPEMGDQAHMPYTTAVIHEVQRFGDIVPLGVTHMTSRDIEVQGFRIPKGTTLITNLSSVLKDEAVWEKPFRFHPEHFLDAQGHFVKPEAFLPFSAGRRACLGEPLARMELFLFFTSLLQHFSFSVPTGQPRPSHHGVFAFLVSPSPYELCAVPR

Cc1cc(C2CC2)nc(Nc2ccccc2)n1
inactive: Potency [1] | Potency [2] | Potency [3] | Potency [4] | Potency [5] | Potency [6] | Potency [7] | Potency [9] | Potency [10]
active: Potency [8] 63.3 µM

O=C(O)[C@H](O)[C@@H](O)C(=O)O
inactive: Potency [1] | Potency [2] | Potency [3] | Potency [4] | Potency [5] | Potency [6] | Potency [9]

ClC1=C(Cl)[C@]2(Cl)[C@@H]3[C@H]4C[C@H]([C@@H]5O[C@H]45)[C@@H]3[C@@]1(Cl)C2(Cl)Cl
active: Potency [11] 5.44 µM | Potency [13] 25.1 µM
inactive: Potency [1] | Potency [2] | Potency [3] | Potency [12] | Potency [4] | Potency [5] | Potency [6] | Potency [7] | Potency [14] | Potency [9]

CCOP(=O)(OCC)Oc1nc(Cl)c(Cl)cc1Cl
inactive: Potency [1] | Potency [2] | Potency [3] | Potency [9] | Potency [10]
active: Potency [11] 54.2 µM | Potency [8] 35.4 µM | Potency [15] 1.58 µM

CC(=O)[O-].CC(=O)[O-].CC(=O)[O-].[Cr+3]
inactive: Potency [1] | Potency [2] | Potency [3] | Potency [9]

Cc1ccccc1OP(=O)(Oc1ccccc1C)Oc1ccccc1C
active: Potency [8] 5.66 µM
inactive: Potency [1] | Potency [2] | Potency [3] | Potency [4] | Potency [5] | Potency [6] | Potency [10]

CCC[CH2][Sn]([CH2]CCC)([CH2]CCC)[O][Sn]([CH2]CCC)([CH2]CCC)[CH2]CCC
inactive: activity, negative = inhibition [4] -0.727% [at 10.5 µM] | activity change, negative = inhibition [5] -1.88% [at 10.5 µM] | activity change, negative = inhibition [7] 0.495% [at 10.5 µM] | activity change, negative = inhibition [15] -6.75% [at 10.5 µM] | activity change, negative = inhibition [10] -17.7% [at 10.5 µM]
active: Potency [1] 2.38 µM | Potency [2] 0.671 µM | Potency [3] 1.34 µM | Potency [11] 0.238 µM | Potency [14] 0.155 µM | Potency [16] 0.981 µM | Potency [9] 1.7 µM

CCN(CC)CCN1C(=O)CN=C(c2ccccc2F)c2cc(Cl)ccc21
inactive: Potency [1] | Potency [2] | Potency [3] | max activation [17] 8.1% | Potency [12] | Potency [4] | Potency [5] | Potency [7] | Potency [16] | Potency [15]
active: Potency [11] 13.3 µM | Potency [13] 14.1 µM | Potency [9] 3.79 µM

CC(C)=CCN1CC[C@@]2(C)c3cc(O)ccc3C[C@@H]1[C@@H]2C
active: Potency [4] 31.2 µM | Potency [16] 78.5 µM
inactive: Potency [1] | Potency [2] | Potency [3] | Potency [11] | Potency [7] | Potency [8] | Potency [15] | Potency [10]
